From PubChem
Sampled rows, rich in hits. Any-hit rate of the full collection: about 11%.
NIH3T3 tox – NIH 3T3 cell cytotoxicity. NIH 3T3 viability, CellTiter-Glo ATP luminescence, 48-72 h. Potency, µM (doses to about 96.7 µM), without a hit: at the top dose activity change, negative = cytotoxicity, actives largely listed as inhibitors. 94,000 compounds, 4.3% hits. AID 1345082; further: on the % scale 0 is the no-effect control and ±100 the full control effect; nearly all actives have a fitted effect of over 55% in size
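First NIH 3T3 cells are plated at 400 cells/well; next compound is pinned in; then plates incubate 48 or 72 hr at 37 °C; finally CellTiter-Glo is added and luminescence read after 10 min.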
HEK cytotox – kills HEK 293 cells; HEK 293 viability, ATP luminescence (CellTiter-Glo), 48-72 h; Potency, µM (titrated, usually from 115 µM), without a hit: at the highest dose activity change, negative = cytotoxicity, most hits filed as inhibitors; 94,000 compounds, 6.6% hits; AID 1345083; further: on the % scale 0 is the no-effect control and ±100 the full control effect; nearly all actives have a fitted effect of over 60% in size
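ATP-coupled CellTiter-Glo luminescence served as viability read-out, recorded 10 min after reagent addition at room temperature. HEK 293 cells, 250 cells/well, had been incubated with pintool-transferred compound for 48 or 72 hr at 37 degree Celsius.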
FLuc inh-1 – inhibitors of firefly (Photinus pyralis) luciferase | P08659 | 76,000 compounds, 2.5% hits | AID 1347043 | Potency, µM (doses to about 115 µM), hits mostly inhibitors | purified P. pyralis luciferase, luminescence, biochemical; further: on the % scale 0 is the no-effect control and ±100 the full control effect; nearly all actives have a fitted effect of over 65% in size
Target sequence (P08659 whole entry, looked up): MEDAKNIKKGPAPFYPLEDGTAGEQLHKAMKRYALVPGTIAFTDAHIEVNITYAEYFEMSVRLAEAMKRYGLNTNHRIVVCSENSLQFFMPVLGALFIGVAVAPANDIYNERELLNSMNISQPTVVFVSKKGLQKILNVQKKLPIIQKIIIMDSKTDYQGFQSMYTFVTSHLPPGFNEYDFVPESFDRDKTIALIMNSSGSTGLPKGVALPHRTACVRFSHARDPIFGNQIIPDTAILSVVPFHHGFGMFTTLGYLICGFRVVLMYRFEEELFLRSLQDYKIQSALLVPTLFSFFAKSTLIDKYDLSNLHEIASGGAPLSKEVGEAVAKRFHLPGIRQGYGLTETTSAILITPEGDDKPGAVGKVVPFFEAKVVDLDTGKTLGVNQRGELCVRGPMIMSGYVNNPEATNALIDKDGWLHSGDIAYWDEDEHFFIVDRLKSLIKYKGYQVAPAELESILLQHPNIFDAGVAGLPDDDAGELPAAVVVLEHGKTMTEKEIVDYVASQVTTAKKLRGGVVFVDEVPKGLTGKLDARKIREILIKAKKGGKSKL
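Cell-free enzyme assay, 10nM P. pyralis luciferase, luciferin and ATP each at 10uM. Inhibition profiled over a 6-point titration, read as luminescence.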
hNpr1 antagonist – antagonists of human natriuretic peptide receptor Npr1; P16066; HEK293 hNpr1 GloSensor cGMP, ANP-stimulated luminescence; Potency, µM (series often up to 46.3 µM), for the others: at the highest dose activity change, negative = inhibition, usual class: inhibitors; 76,000 compounds, 1.6% hits; calls by dose curve; further: on the % scale 0 is the no-effect control and ±100 the full control effect; nearly all actives have a fitted effect of over 60% in size
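Compound pre-incubated 30 min at room temperature on GloSensor-loaded HEK293 cells stably carrying hNpr1 and the pGS-40F cGMP biosensor. Stimulation uses hNppA at 0.1 nM final; luminescence is taken at baseline and 20 min post-agonist.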
FLuc SDR -ATP – stabilizes firefly luciferase without ATP. 1,300 compounds, 7.8% hits. shares compounds with FLuc inh-1. Potency, µM (doses to about 32.7 µM), inactives show at the top dose activation (signal gain), usual class: activators. AID 1963318. Purified FLuc-C-HiBiT, Nano-Glo HiBiT luminescence, no ATP; further: nearly all actives have a fitted effect of over 55% in size
FLuc SDR ATP – firefly luciferase binding stabilization, ATP added | shares compounds with FLuc inh-1 | purified FLuc-C-HiBiT + ATP, HiBiT complementation luminescence | Potency, µM (titrated, usually from 32.7 µM), for inactives: top-dose activation (gain of signal), usual class: activators | 1,300 compounds, 8.7% hits | AID 1963319;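 further: signal reports ligand binding via conformational change of the enzyme rather than luciferase catalysis; % of control where 0% means no effect; nearly all actives have a fitted effect of over 55% in size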
FLuc inh-2 – firefly luciferase enzyme inhibition; shares compounds with FLuc inh-1; purified FLuc-C-HiBiT enzyme, luciferin luminescence; Potency, µM (series often up to 32.7 µM), for inactives: at the top dose activity change, negative = inhibition, hits mostly inhibitors; 1,300 compounds, 42% hits; further: on the % scale 0 is the no-effect control and ±100 the full control effect; nearly all actives have a fitted effect of over 70% in size
* marks the source's active call; other numbers are inactive results; i = inactive; ? = inconclusive; nt = not tested or not shown; [ ] = remark or other dose. Unless noted, the call rests on the fitted dose curve; in most records, active means well fitted curve in the direction sought with a large enough effect; inconclusive means small, poorly fitted or top-dose-only effect, or another doubt; inactive means no such curve, though single readings can be large; an effect the other way counts as inactive or inconclusive. Potency means the concentration at half of the fitted maximal effect.

SMILES	NIH3T3 tox	HEK cytotox	FLuc inh-1	hNpr1 antagonist	FLuc SDR -ATP	FLuc SDR ATP	FLuc inh-2
Cc1ccc(NC(=O)N2CCC(CCNC(=O)C3CC3)CC2)cc1	-19%	?	10µM*	-5%	?	?	?
COc1ccc(-c2nc(C3CC3)nc3c2CN([S+](=O)([O-])c2cccs2)CC3)cc1	?	-28%	nt	nt	nt	nt	nt
COc1cc(-c2cc3c(nc2-c2ccccc2)nc(C(=O)NC2CCN(C)CC2)n3C)ccn1	?	?	i	-8%	nt	nt	nt
Cc1ccc(F)cc1-c1ccc(COc2ccc3c(cnn3CCC(=O)O)c2)cc1	?	?	22µM*	-14%[70.6 µM]	19%[49.3 µM]	12%[49.3 µM]	?
CNc1nc2c(c(C(=O)N3CCCC3)n1)CN(CCC(C)c1ccc(C)o1)CC2 (stereo not given)	-12%	-9%	i	4%	nt	nt	nt
Cc1ncoc1C(=O)NCC1Cn2cccc2CN1Cc1ccccc1 (stereo not given)	-24%	?	i	7%	nt	nt	nt
COc1ccc(C(=O)Nc2cccc(-c3nc4ccccc4s3)c2)cc1	nt	nt	nt	nt	14%	9%	-15%
COc1ccc(NC(=O)Nc2nnc(C)s2)cc1	nt	nt	nt	nt	24%	13%	?
Cn1ncc2c(C(=O)NCc3ccccc3Cl)cc(-c3cccc(C(F)(F)F)c3)nc21	-17%	2%	nt	nt	nt	nt	nt
O=C(c1nc2cccnc2n(CCc2ccccc2)c1=O)N1CCN(Cc2ccccc2)CC1	-25%	?	nt	nt	nt	nt	nt
O=C(c1ccncc1)N1CCCC(n2cc(-c3nc(-c4ccccc4)no3)nn2)C1 (stereo not given)	?	-30%	?	-29%	nt	nt	nt
Cc1n[nH]c(C)c1CNC(=O)CCC[C@H]1NC[C@@H]2C[C@H]1CN(Cc1ccccc1)C2	-5%	-6%	i	-5%	nt	nt	nt
Cc1cc(=O)n(CC(=O)N2CCCC(C)(Cc3ccc4c(c3)OCO4)C2)nc1C (stereo not given)	-30%	?	i	2%	nt	nt	nt
O=C(O)c1ccc(-c2nnc3ccc(NC(=O)C4CCC4)cn23)cc1	-21%	19%	10µM*	2%	?	?	?
O=C(Nc1ccccc1)N1CCN(C(=O)c2nc3cccnc3n(C3CC3)c2=O)CC1	-16%	i	nt	nt	nt	nt	nt
O=C(O)c1ccc(-c2ncccn2)cc1	0%[174 µM]	-1%[230 µM]	nt	nt	nt	nt	nt
COC(=O)c1ccccc1NC(=O)O[C@@H]1CO[C@H]2[C@@H]1OC[C@@H]2Nc1nccc(-c2ccc3c(c2)OCO3)n1	-13%	-23%	i	-1%	nt	nt	nt
c1ccc(COc2ccc(CN3CCSCC3)cc2)nc1	i	?	10µM*	3%	21%	15%	?
CC(=O)Nc1cccc(-c2ccc3c(n2)c(=O)ncn3Cc2ccccc2)c1	?	-6%[172 µM]	i	-7%[70.6 µM]	nt	nt	nt
COC(=O)c1ccccc1NC(=O)N1CCC[C@@H](O)[C@H](NC(=O)c2ccc(OCc3ccccc3)cc2)C1	?	?	i	-13%	nt	nt	nt
CN1c2cc(C(=O)Nc3cccc(F)c3)ccc2C(=O)N2CCCCCC21 (stereo not given)	?	?	8.9µM*	-28%	12%	14%	?
Cc1cc(-c2cc3c(nc2-c2ccccc2)nc(C(=O)NCCN(C)C)n3C)ccn1	?	-24%[172 µM]	i	5%[70.6 µM]	nt	nt	nt
Cc1c(NC(=O)c2ccc(I)o2)cccc1-c1nc2ccccc2s1	nt	nt	nt	nt	27%	13%	7µM*
Cc1nn(-c2ccccc2)c2c1C(C1CC1)N(C1CN([S+](=O)([O-])c3cccc(C(F)(F)F)c3)C1)C2=O (stereo not given)	i	i	nt	nt	nt	nt	nt
c1ccc(Nc2cc3c(cn2)CN(Cc2ccn[nH]2)CCN3)cc1	?	?	7.9µM*	-21%[70.6 µM]	28%[49.3 µM]	16%[49.3 µM]	?
SMILES	NIH3T3 tox	HEK cytotox	FLuc inh-1	hNpr1 antagonist	FLuc SDR -ATP	FLuc SDR ATP	FLuc inh-2
COc1ccc(NC(=O)N2CCc3c(C(=O)N(C)Cc4ccco4)cccc32)cc1	-27%	?	4µM*	?	?	2.5µM*	1.8µM*
Cc1cc(-c2cc3c(cn2)CN(CC2CCOC2)CCN3)ccn1 (stereo not given)	?	-30%[172 µM]	?	4%[70.6 µM]	nt	nt	nt
Cc1ncc(-c2ccc(F)c3cccnc23)nc1C	5%	-2%	i	5%	nt	nt	nt
Cc1cc(Cl)ccc1-n1ncc2c(N3CCCCC3)ncnc21	nt	nt	nt	nt	31%	?	4.4µM*
Cc1ccc(-n2ncc3c(NC4CCCC4)ncnc32)cc1	nt	nt	nt	nt	?	?	0.62µM*
C[C@]1(CO)[C@H]2Cc3sc(NC(=O)c4ccc(F)cc4)nc3[C@@H](CC(=O)NC3CCCCC3)[C@]2(C)CC[C@H]1O	?	?	i	-1%	nt	nt	nt
O=C(CC1CCOCC1)Nc1ccc(OC(F)(F)F)cc1	-14%	-18%	?	-13%	nt	nt	nt
O=C(Cc1cccc(F)c1)N1CC(Oc2ccc(-c3nc(-c4ccccc4)no3)cc2)C1	-13%	?	2µM*	7.9µM*	13%	15%	?
Cc1ccc(NC(=O)Cn2ccn3nc4c(c3c2=O)CCCC4)cc1Cl	-24%	-14%	i	-8%	nt	nt	nt
Clc1ccc(OCc2nc3ccccc3n2Cc2ccccc2)c(Cl)c1	nt	nt	nt	nt	15%	11%	?
O=C(NC1CCCN(c2ccc3nnc(-c4ccccc4)n3n2)C1)c1cccc(Cl)c1 (stereo not given)	-18%	3%	nt	nt	nt	nt	nt
O=C(NCc1ccc2c(c1)OCO2)C1CCCN1C(=O)c1cccc(-c2ccccn2)c1 (stereo not given)	-8%	i	nt	nt	nt	nt	nt
O=C(NCc1ccccc1)C1CCc2nnc(C3CCN([S+](=O)([O-])c4ccccc4Cl)CC3)n21 (stereo not given)	-23%[138 µM]	-28%[172 µM]	nt	nt	nt	nt	nt
CCc1ccccc1Nc1nc(-c2cccc(OC)c2OC)no1	?	?	14µM*	-20%	21%	13%	?
CC1=NOC2(CCN(Cc3ccc(C(F)(F)F)cc3)CC2)C1	?	?	i	1%[70.6 µM]	nt	nt	nt
COc1cccc(CNC(=O)C2CCCCC(=O)N2Cc2ccccc2)c1 (stereo not given)	-19%	-20%	nt	nt	nt	nt	nt
O=C(c1ccccc1)N1CCC(N2C(=O)C(OCC3CC3)C23CCCCC3)CC1 (stereo not given)	-19%	?	i	0%	nt	nt	nt
COCCOC(=O)C1=C(C)N=C2SC=C(CC(=O)N3CCOCC3)N2C1c1cccc(OC)c1 (stereo not given)	-28%	?	i	-16%	nt	nt	nt
COc1ccccc1-c1ncc2c(n1)OCCN(c1cccc(C(F)(F)F)c1)C2=O	?	?	i	-5%[70.6 µM]	nt	nt	nt
CC1=C[C@@H](CNC(=O)CCC(=O)O)[C@H](C(C)C)C[C@H]1Cc1nc2ccncc2[nH]1	3%[138 µM]	i	i	7%[70.6 µM]	nt	nt	nt
C=CCN1C[C@@H]2C[C@@H](C(=O)NC)N(C(=O)c3cccc4c3OC(F)(F)O4)c3cccc(c32)C1=O	-14%[46.1 µM]	?	nt	nt	nt	nt	nt
COc1ccc(NC(=O)O[C@@H]2CO[C@H]3[C@@H]2OC[C@@H]3Nc2nccc(-c3cccs3)n2)cc1	-1%	0%	?	6%	nt	nt	nt
CCOc1ccc(CC(=O)N2CCN(c3cc(-c4ccccc4)[nH]n3)CC2)cc1	?	?	i	0%	nt	nt	nt
